PubChem BioAssay (NCI)
The panel holds about 83,000 compounds, 20% with a hit somewhere; the sample as a whole holds those more often.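 Step 1: grow cells in 96-well plates. Step 2: add test compound at a single concentration. Step 3: incubate 48 h. Step 4: record percent growth.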 Unmarked numbers belong to inactive results. Activity calls are given as the source filed them. The calls were made as follows: active = growth percent below 10; inactive = the rest.

These compounds were tested on MDA-MB-468 breast (assay: NCI-60 one-dose screen, 48 h (100 = growth as untreated, 0 = no growth, -100 = all killed)). Conditions: 10 µM unless noted.
Work on `CS(=O)(=O)c1cccc(-c2c(-c3cccc(OS(N)(=O)=O)c3)nc3sccn23)c1` yielded a growth of 104%.
In the case of `CC(=O)Oc1ccc(C(OC(C)=O)OC(C)=O)cc1`, the growth is reported as 109%.
Compound `O=C(O)C1(Cc2cccc(Nc3nccs3)n2)CCC(Oc2cccc(Cl)c2F)CC1` (configuration not stated) has a growth of 33.4%.
`O=C(NNc1nc(N2CCCC2)nc(N2CCCC2)n1)c1ccccc1` gave a growth of 112%.
`Cc1cc(C(=C2C=CC(=Nc3ccccc3)C=C2)c2ccc(Nc3ccccc3)cc2)ccc1N` was tested, and the growth was -84.2% (active).
With `Nc1ccc(-c2nnc(SCc3ccc(O)c4ncccc34)n2-c2ccccc2)cc1` the growth was 9.01% (active).
`CN1CC[C@@H](c2c(O)cc(O)c3c(=O)cc(-c4ccccc4Cl)oc23)[C@@H]1CO` was tested, and the growth was -44.2% (active).
For `CCCCCCCCN(CCCCCCCC)C(=N)c1ccnc2ccccc12`, the growth was -75.5% (active).
With `COCCOc1ccc(-c2csc(NC(C)=O)n2)cc1NS(=O)(=O)c1cccc2c(N(C)C)cccc12` the growth was 90.3%.
`C=C1C(=O)O[C@H]2[C@H]1CC/C(COC(=O)NCCc1ccc(OC)c(OC)c1)=C\CC[C@@]1(C)O[C@@H]21` showed a growth of 16.9%.
With `Cc1cn2c(/C=C3/C(=O)Nc4c3ccc3ccccc43)c(C(F)(F)F)nc2s1` the growth was 7.93% (active).
For `Nc1ccc(-c2csc(-n3[nH]c(=O)ccc3=O)n2)cc1`, the growth was 99.3%.
In the case of `COc1cc(-c2cnc3nonc3n2)c(OC)c2c1OCO2`, the growth is reported as 83.5%.
`O=C1c2cccc3cccc(c23)C(=O)N1N1C(=O)c2cccc3c(N4CCOCC4)ccc(c23)C1=O` gave a growth of 99.9%.
`O=C(Nc1ccc(N=Cc2c(O)[nH]c3ccccc23)cc1)Nc1ccc(S(=O)(=O)Nc2ncccn2)cc1` showed a growth of 116%.
For `CN1CCC[C@@H]1CCO[C@](C)(c1ccccc1)c1ccc(Cl)cc1`, the growth was -10.5% (active).
Compound `CC(C)(C)[Si](C)(C)OC1[C@@H](O[Si](C)(C)C(C)(C)C)[C@@H](CNC(=O)NC(=O)C(F)(F)F)O[C@H]1n1cnc2c(NC(=O)Nc3ccccc3)ncnc21` (some centres not stated) has a growth of 102%.
`Cc1nc2cc(Nc3nc(NCCN)nc(Nc4ccc(F)cc4)n3)ccc2n1Cc1ccccc1` showed a growth of 73.2%.
With `CCCCC(=O)OCC1OC(n2cnc3c(=S)nc[nH]c32)C(OC(=O)CCCC)C1OC(=O)CCCC` (configuration not stated) the growth was 67.4%.
`CCCCCCC(C)c1ccccc1O` (configuration not stated) (tested in a mixture with another compound) gave a growth of 124%.
With `OC1CC2c3ccccc3C1c1ccccc12` (configuration not stated) the growth was 111%.
`O=Cc1cc2ccccc2nc1Oc1ccc(C(F)(F)F)cc1` showed a growth of 90.7%.
`C/C=C(\C)C(C(=O)NC1CCCCC1)N(C(=O)C1CCc2cc(F)ccc2O1)c1ccc(Cl)cc1` (configuration not stated) was tested, and the growth was 97%.
`O=C(Nc1ccc2cc3ccc(NC(=O)NC4CCCCC4)cc3nc2c1)NC1CCCCC1` showed a growth of 105%.
For `Cc1cc(OCc2ccc(C(F)(F)F)cc2)c2c(c1)C(=O)C=C(NCCN1CCCC1)C2=O`, the growth was 51.3%.
`Cl/C(=N\Nc1ccccc1)c1ccccc1` gave a growth of 79%.
For `CCOC(=O)C(=Cc1ccc(-c2ccccc2)cc1)C(=O)OCC`, the growth was 53%.
